# In paper PMC7862700, “An all-to-all approach to the identification of sequence-specific readers for epigenetic DNA modifications on cytosine”:
# Tests used:
# Test in all cases: DAPPL (digital affinity profiling via proximity ligation, sequencing); 10 mM Tris-HCl pH 7.5, 50 mM NaCl, 1 mM DTT, 4% glycerol, room temperature, 30 min; GST-TFs on glutathione beads, 16-mer random dsDNA library, 0.1% formaldehyde crosslink after washing; high values mean tight binding
# Settings in all cases: protein: recombinant; tags: N-terminal GST; dsDNA, one strand shown
# FLI1 = biological target: T1, FLI1 (Homo sapiens, UniProt Q01543 1-452)
# T1 sequence: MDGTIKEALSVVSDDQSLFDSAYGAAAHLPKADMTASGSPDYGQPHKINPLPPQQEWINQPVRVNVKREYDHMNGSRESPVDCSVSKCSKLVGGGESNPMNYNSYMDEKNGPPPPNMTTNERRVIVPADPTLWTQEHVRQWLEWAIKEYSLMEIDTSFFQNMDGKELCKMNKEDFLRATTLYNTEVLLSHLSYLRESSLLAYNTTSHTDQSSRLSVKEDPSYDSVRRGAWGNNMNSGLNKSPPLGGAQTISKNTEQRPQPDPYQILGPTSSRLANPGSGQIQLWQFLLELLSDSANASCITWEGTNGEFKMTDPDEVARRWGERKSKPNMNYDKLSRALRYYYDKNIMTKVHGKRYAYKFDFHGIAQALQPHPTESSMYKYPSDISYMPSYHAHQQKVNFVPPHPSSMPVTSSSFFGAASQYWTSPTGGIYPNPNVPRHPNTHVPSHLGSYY
# In short: (§1)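 Yeast served to express human transcription factors as GST fusions, which were then captured on glutathione beads and labelled with DNA barcodes. Pooled with a tag-only sample, they were incubated with 200 nmole of a 16-mer random double-stranded DNA library for 30 min at room temperature in Tris/NaCl/DTT/glycerol buffer, washed, crosslinked with 0.1% formaldehyde, ligated by proximity, amplified by PCR and sequenced. Dividing each hexamer's read frequency for a factor by its frequency for the tag-only sample gives the binding signal.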
# ELK1 = biological target: T2, ELK1 (Homo sapiens, UniProt P19419 1-428)
# T2 sequence: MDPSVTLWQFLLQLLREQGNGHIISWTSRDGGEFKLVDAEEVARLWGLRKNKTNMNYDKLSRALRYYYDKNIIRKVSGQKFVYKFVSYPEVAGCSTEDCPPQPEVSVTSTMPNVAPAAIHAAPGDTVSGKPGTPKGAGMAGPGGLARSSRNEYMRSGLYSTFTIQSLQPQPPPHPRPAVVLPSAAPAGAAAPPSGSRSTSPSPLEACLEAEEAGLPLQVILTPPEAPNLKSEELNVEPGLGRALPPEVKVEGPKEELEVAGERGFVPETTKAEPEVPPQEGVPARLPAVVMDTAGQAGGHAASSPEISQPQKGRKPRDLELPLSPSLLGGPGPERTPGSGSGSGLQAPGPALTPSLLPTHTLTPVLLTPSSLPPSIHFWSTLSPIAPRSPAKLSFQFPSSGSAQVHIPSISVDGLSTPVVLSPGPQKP
# In short: as §1
# GABPA = biological target: T3, GABPA (Homo sapiens, UniProt Q06546 1-454)
# T3 sequence: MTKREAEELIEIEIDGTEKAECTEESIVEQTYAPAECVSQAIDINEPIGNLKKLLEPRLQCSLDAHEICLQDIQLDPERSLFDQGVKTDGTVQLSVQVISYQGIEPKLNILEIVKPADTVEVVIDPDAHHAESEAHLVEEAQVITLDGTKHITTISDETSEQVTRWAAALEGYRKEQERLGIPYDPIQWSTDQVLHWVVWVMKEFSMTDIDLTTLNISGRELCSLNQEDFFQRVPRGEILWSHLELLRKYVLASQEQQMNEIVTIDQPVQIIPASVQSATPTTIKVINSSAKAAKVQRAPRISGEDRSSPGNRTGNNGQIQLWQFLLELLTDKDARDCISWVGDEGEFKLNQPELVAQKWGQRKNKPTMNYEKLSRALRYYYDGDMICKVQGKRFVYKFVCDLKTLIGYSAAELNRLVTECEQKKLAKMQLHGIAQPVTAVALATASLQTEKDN
# In short: as §1
# ERG = biological target: T4, ERG (Homo sapiens, UniProt P11308 1-479)
# T4 sequence: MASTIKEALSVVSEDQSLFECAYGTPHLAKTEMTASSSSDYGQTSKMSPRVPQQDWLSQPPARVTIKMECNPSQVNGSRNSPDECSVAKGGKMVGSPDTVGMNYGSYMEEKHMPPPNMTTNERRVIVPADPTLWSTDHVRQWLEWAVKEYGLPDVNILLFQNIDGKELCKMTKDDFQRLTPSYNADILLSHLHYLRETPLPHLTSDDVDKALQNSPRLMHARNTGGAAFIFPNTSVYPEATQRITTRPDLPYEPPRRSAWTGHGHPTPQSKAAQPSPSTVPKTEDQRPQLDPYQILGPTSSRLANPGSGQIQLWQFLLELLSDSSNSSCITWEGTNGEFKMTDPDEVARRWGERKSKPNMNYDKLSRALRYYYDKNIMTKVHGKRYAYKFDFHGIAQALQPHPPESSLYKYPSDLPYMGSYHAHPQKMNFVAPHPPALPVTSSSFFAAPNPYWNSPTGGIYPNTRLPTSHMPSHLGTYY
# In short: as §1
# ELF1 = ELF1 (Homo sapiens, UniProt P32519 1-619)
# In short: as §1
# EHF = biological target: T5, EHF (Homo sapiens, UniProt Q9NZC4 1-300)
# T5 sequence: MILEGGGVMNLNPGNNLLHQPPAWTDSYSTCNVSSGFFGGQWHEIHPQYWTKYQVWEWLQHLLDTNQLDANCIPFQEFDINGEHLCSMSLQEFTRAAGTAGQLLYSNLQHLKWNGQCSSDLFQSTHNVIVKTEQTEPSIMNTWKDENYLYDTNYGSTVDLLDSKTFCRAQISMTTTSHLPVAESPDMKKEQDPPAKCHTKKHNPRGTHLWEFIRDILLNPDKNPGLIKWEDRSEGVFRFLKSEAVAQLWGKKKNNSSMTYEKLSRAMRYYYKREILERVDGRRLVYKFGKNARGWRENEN
# In short: as §1
# SPI1 = SPI1 (Homo sapiens, UniProt P17947 1-270)
# In short: as §1
# SPIB = SPIB (Homo sapiens, UniProt Q01892 1-262)
# In short: as §1
# ELK3 = biological target: T6, ELK3 (Homo sapiens, UniProt P41970 1-407)
# T6 sequence: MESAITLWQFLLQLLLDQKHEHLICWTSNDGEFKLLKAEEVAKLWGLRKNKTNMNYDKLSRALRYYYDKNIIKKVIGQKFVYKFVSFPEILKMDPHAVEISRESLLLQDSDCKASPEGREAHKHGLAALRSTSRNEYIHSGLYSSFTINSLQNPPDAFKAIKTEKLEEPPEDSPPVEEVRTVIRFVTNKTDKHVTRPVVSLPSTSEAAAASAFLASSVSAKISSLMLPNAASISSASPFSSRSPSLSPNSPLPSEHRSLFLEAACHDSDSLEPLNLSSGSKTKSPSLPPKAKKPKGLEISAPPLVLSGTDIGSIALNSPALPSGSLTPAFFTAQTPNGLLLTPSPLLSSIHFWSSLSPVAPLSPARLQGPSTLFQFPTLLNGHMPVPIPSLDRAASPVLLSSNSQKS
# In short: as §1
# SPIB, sequence (Q01892 whole entry): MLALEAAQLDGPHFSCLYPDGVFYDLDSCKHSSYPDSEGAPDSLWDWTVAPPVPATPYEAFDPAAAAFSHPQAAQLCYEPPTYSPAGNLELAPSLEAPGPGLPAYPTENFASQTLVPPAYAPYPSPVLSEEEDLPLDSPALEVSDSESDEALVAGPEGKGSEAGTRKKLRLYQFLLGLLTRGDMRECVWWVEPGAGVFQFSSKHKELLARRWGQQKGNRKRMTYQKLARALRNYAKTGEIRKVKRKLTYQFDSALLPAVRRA
# ELF1, sequence (P32519 whole entry): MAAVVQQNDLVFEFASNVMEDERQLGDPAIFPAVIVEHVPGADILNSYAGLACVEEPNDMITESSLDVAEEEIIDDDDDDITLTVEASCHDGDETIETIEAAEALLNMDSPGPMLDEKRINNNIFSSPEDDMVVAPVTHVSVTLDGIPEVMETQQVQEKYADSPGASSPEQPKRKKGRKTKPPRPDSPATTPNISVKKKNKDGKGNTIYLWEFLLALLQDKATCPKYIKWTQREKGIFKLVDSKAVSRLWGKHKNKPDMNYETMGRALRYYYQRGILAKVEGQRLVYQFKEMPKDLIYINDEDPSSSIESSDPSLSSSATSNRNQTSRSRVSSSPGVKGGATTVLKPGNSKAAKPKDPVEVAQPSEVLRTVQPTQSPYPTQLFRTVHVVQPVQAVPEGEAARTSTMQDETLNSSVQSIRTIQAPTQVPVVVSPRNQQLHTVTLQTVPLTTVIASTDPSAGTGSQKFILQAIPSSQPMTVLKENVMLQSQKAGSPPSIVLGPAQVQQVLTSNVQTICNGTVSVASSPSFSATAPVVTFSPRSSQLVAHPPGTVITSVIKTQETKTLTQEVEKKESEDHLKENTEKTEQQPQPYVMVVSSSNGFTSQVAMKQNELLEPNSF
sequence,measurement,setting,value
TCTGCG,binding signal,FLI1,"1.12 fold enrichment (6-mer frequency, TF over GST control)"
same,binding signal,ELK1,"1.28 fold enrichment (6-mer frequency, TF over GST control)"
same,binding signal,GABPA,"1.27 fold enrichment (6-mer frequency, TF over GST control)"
same,binding signal,ERG,"1.18 fold enrichment (6-mer frequency, TF over GST control)"
same,binding signal,ELF1,"1.2 fold enrichment (6-mer frequency, TF over GST control)"
same,binding signal,EHF,"1.23 fold enrichment (6-mer frequency, TF over GST control)"
same,binding signal,SPI1,"1.28 fold enrichment (6-mer frequency, TF over GST control)"
same,binding signal,SPIB,"1.23 fold enrichment (6-mer frequency, TF over GST control)"
same,binding signal,ELK3,"1.11 fold enrichment (6-mer frequency, TF over GST control)"
